Binding signal data for 20 sequences are collected here from PMC11006913.

Numbering of substitutions follows the chain as printed.

What all share (test): PBM; 200 nM protein, PBS
Conditions in all cases: dsDNA, one strand shown

In test [1] the target is HOXC10 (Homo sapiens, UniProt Q9NYD6 254-340).
The target of test [2] is ALX3 (Homo sapiens, UniProt O95076 139-225, N203Q).
The target of test [3] is HOXC10 (Homo sapiens, UniProt Q9NYD6 254-340, K271E).
The target in test [4] is ALX3 (Homo sapiens, UniProt O95076 139-225).
Chain of ALX3 (Homo sapiens, UniProt O95076 139-225) (O95076 139-225): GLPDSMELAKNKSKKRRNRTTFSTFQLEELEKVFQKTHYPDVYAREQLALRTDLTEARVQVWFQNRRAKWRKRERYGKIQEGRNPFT
Test [5] concerns the target ALX3 (Homo sapiens, UniProt O95076 139-225, L168Q).
Test [6] addresses ALX3 (Homo sapiens, UniProt O95076 139-225, L168V).
The target of test [7] is ALX3 (Homo sapiens, UniProt O95076 139-225, N203S).
Chain of ALX3 (Homo sapiens, UniProt O95076 139-225, N203S) (O95076 139-225 N203S): as the sequence (O95076 139-225) above, with N65S counted along it
The target in test [8] is T1, NKX2-6 (Homo sapiens, UniProt A6NCS4 118-204).
T1 sequence: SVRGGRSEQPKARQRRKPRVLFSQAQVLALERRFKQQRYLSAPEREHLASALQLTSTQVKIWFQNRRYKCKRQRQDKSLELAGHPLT

The target in test [9] is T2, NKX2-6 (Homo sapiens, UniProt A6NCS4 118-204, F151L).
T2 sequence: T1 sequence with F34L

Test [10] has as its target HOXD13 (Homo sapiens, UniProt P35453 263-343, T313R).
For test [11], the target named is HOXC9 (Homo sapiens, UniProt P31274 178-260, R222W).
Chain of HOXC9 (P31274 178-260 R222W): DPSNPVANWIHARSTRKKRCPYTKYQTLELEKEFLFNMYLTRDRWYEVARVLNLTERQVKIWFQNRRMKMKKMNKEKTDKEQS
Test [12] addresses PITX2 (Homo sapiens, UniProt Q99697 72-157).

Chain of HOXC10 (Homo sapiens, UniProt Q9NYD6 254-340) (Q9NYD6 254-340): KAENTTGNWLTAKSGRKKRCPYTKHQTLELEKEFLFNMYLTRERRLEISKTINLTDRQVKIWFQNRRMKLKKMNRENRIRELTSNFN
Chain of HOXC10 (Homo sapiens, UniProt Q9NYD6 254-340, K271E) (Q9NYD6 254-340 K271E): as the sequence (Q9NYD6 254-340) above, with K18E counted along it
Chain of ALX3 (Homo sapiens, UniProt O95076 139-225, L168Q) (O95076 139-225 L168Q): as the sequence (O95076 139-225) above, with L30Q counted along it
Chain of HOXD13 (P35453 263-343 T313R): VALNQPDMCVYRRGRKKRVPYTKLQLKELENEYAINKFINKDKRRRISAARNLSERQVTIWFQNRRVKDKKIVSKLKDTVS
Chain of ALX3 (Homo sapiens, UniProt O95076 139-225, N203Q) (O95076 139-225 N203Q): as the sequence (O95076 139-225) above, with N65Q counted along it
Chain of ALX3 (Homo sapiens, UniProt O95076 139-225, L168V) (O95076 139-225 L168V): as the sequence (O95076 139-225) above, with L30V counted along it

As for AGCTGGCG, the binding signal in [1] is 9.96 upbm affinity estimate (log intensity, higher = more binding, comparable within an allelic series); in [2] it was 7.77 upbm affinity estimate (log intensity, higher = more binding, comparable within an allelic series); in test [3], 9.94 upbm affinity estimate (log intensity, higher = more binding, comparable within an allelic series); in test [4], 7.78 upbm affinity estimate (log intensity, higher = more binding, comparable within an allelic series); in [5], 7.68 upbm affinity estimate (log intensity, higher = more binding, comparable within an allelic series); in test [6], 7.73 upbm affinity estimate (log intensity, higher = more binding, comparable within an allelic series). Moreover, the binding signal in test [7] was 7.86 upbm affinity estimate (log intensity, higher = more binding, comparable within an allelic series).
Take GTCCCGCA: the binding signal in test [1] is 10.1 upbm affinity estimate (log intensity, higher = more binding, comparable within an allelic series); in test [8] it was 9.41 upbm affinity estimate (log intensity, higher = more binding, comparable within an allelic series); in test [3], 10.1 upbm affinity estimate (log intensity, higher = more binding, comparable within an allelic series); in test [9] it was 9.36 upbm affinity estimate (log intensity, higher = more binding, comparable within an allelic series).
Consider CGCTGGGC, for which the binding signal in test [1] was 10 upbm affinity estimate (log intensity, higher = more binding, comparable within an allelic series); in [8], 9.13 upbm affinity estimate (log intensity, higher = more binding, comparable within an allelic series); in [3], 9.98 upbm affinity estimate (log intensity, higher = more binding, comparable within an allelic series); in test [9] it was 9.22 upbm affinity estimate (log intensity, higher = more binding, comparable within an allelic series).
As for GAAGCTGC, the binding signal in [1] was 10.1 upbm affinity estimate (log intensity, higher = more binding, comparable within an allelic series); in test [3] it was 10 upbm affinity estimate (log intensity, higher = more binding, comparable within an allelic series).
As for ATAAAAAT, the binding signal was 12.2 upbm affinity estimate (log intensity, higher = more binding, comparable within an allelic series) in [1]; 10.7 upbm affinity estimate (log intensity, higher = more binding, comparable within an allelic series) in test [10]; 11.7 upbm affinity estimate (log intensity, higher = more binding, comparable within an allelic series) in test [3]; 11.2 upbm affinity estimate (log intensity, higher = more binding, comparable within an allelic series) in test [11].
For the sequence GACGATTA, the binding signal in test [1] is 11.2 upbm affinity estimate (log intensity, higher = more binding, comparable within an allelic series); in test [3], 11.1 upbm affinity estimate (log intensity, higher = more binding, comparable within an allelic series).
For CCCGGGCG, the binding signal in [1] was 10.1 upbm affinity estimate (log intensity, higher = more binding, comparable within an allelic series); in test [3], 10.1 upbm affinity estimate (log intensity, higher = more binding, comparable within an allelic series).
For the sequence ACGCTGGA, the binding signal in test [1] was 9.94 upbm affinity estimate (log intensity, higher = more binding, comparable within an allelic series); in test [3], 10.1 upbm affinity estimate (log intensity, higher = more binding, comparable within an allelic series).
On to AGCTGGGC, for which the binding signal in [1] was 10 upbm affinity estimate (log intensity, higher = more binding, comparable within an allelic series); in test [3], 10 upbm affinity estimate (log intensity, higher = more binding, comparable within an allelic series).
With CTAGCCAG, the binding signal in [1] is 10.1 upbm affinity estimate (log intensity, higher = more binding, comparable within an allelic series); in test [3], 10.1 upbm affinity estimate (log intensity, higher = more binding, comparable within an allelic series).
On to ACATAAGT, for which the binding signal was 10.9 upbm affinity estimate (log intensity, higher = more binding, comparable within an allelic series) in [1]; 9.71 upbm affinity estimate (log intensity, higher = more binding, comparable within an allelic series) in [12]; 10.8 upbm affinity estimate (log intensity, higher = more binding, comparable within an allelic series) in [3].
Consider AGAAAAAG, for which the binding signal in [1] is 10 upbm affinity estimate (log intensity, higher = more binding, comparable within an allelic series); in [3], 10.1 upbm affinity estimate (log intensity, higher = more binding, comparable within an allelic series).
Turning to CCCGAGAC, the binding signal in [1] was 9.98 upbm affinity estimate (log intensity, higher = more binding, comparable within an allelic series); in test [3] it was 9.98 upbm affinity estimate (log intensity, higher = more binding, comparable within an allelic series).
AGATAATG: the binding signal was 11.3 upbm affinity estimate (log intensity, higher = more binding, comparable within an allelic series) in test [1] and 11.2 upbm affinity estimate (log intensity, higher = more binding, comparable within an allelic series) in [3].
Consider CGCCAGCG, for which the binding signal in test [1] is 10 upbm affinity estimate (log intensity, higher = more binding, comparable within an allelic series); in test [3], 9.94 upbm affinity estimate (log intensity, higher = more binding, comparable within an allelic series).
On to AGGGCCAG, for which the binding signal was 9.98 upbm affinity estimate (log intensity, higher = more binding, comparable within an allelic series) in [1] and 10 upbm affinity estimate (log intensity, higher = more binding, comparable within an allelic series) in [3].
On to GCGGTGCC, for which the binding signal in [1] is 10 upbm affinity estimate (log intensity, higher = more binding, comparable within an allelic series); in test [3] it was 10 upbm affinity estimate (log intensity, higher = more binding, comparable within an allelic series).
As to CTTTCTTC, the binding signal in test [1] is 9.98 upbm affinity estimate (log intensity, higher = more binding, comparable within an allelic series); in test [3], 10.1 upbm affinity estimate (log intensity, higher = more binding, comparable within an allelic series).
With ACGCGAGC, the binding signal is 10.1 upbm affinity estimate (log intensity, higher = more binding, comparable within an allelic series) in [1] and 10.1 upbm affinity estimate (log intensity, higher = more binding, comparable within an allelic series) in test [3].
ATAAAAAG: the binding signal in test [1] is 12.1 upbm affinity estimate (log intensity, higher = more binding, comparable within an allelic series); in test [3] it was 11.5 upbm affinity estimate (log intensity, higher = more binding, comparable within an allelic series).
